Screening results as filed in PubChem.
The list is not random: actives were taken first. Their share in the collection is about 2.4%.
D2 ag-1 – agonists of human D2 dopamine receptor. P14416. HEK293 T-REx D2 cells, calcium flux agonist mode. activation, % at 2 µM. hit rate 0.53% among 340,000. AID 485358;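 active = activation over 3 SD above normal in the single-dose calcium agonist read, cut at about 30% in these data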; note: 0% is about no effect
Target sequence (P14416 whole entry, looked up): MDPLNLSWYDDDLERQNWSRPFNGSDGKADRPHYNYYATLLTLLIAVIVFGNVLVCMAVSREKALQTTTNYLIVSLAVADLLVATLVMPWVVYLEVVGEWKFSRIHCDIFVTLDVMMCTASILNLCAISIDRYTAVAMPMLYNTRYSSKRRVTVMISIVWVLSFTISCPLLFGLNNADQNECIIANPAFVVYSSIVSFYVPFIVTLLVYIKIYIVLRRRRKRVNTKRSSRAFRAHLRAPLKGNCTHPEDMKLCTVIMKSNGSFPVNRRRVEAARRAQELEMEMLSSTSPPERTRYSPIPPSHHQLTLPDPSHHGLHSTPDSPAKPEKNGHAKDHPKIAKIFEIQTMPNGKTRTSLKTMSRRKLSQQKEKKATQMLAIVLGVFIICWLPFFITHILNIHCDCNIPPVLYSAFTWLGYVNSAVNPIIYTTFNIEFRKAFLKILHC
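Agonism is scored from calcium flux in a force-coupled, inducible HEK293 cell line expressing D2, read kinetically for 180 s after compound addition against dopamine controls.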
D2 antagonist – antagonizes the human D2 dopamine receptor; hit rate 2% among 340,000; HEK293 TREx D2 cells, calcium flux, dopamine EC80; P14416; inhibition, % at 10 µM; in the data active = inhibition above about 30%; inactive = below that, where a call was filed; note: 0% is about no effect
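Tetracycline-induced HEK293 TREx cells expressing D2 receptor forced-coupled to calcium signalling, loaded with no-wash calcium dye. Compounds added and calcium flux read 180 s, then dopamine added at EC80 and read a further 180 s.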
D2 ag-2 – agonists of human D2 dopamine receptor (beta-arrestin); activation, % (no concentration beside the values); hit rate 0.084% among 360,000; P14416; DiscoveRx PathHunter D2 beta-arrestin, luminescence, 90 min; 100% = 57 uM dopamine signal; in the data active = activation above about 40%; inconclusive = between about 15% and that limit
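DiscoveRx PathHunter D2 beta-arrestin cells (2,100/well) attached overnight, then compound-stimulated 90 min at 37 C in HBSS/10 mM HEPES/0.1% Tween-20 buffer; beta-galactosidase complementation read by luminescence after 1 h at ambient temperature. Dopamine 57 uM final (EC100) as control.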
D2 PAM-1 – positive allosteric modulators of human D2 dopamine receptor. P14416. potentiation, % at 10 µM. HEK293 T-REx D2, calcium flux, EC20 dopamine potentiation. AID 485347. hit rate 0.34% among 340,000;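 active = potentiation over 3 SD above the plate norm, cut at about 30% in these data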; note: 0% is about no effect
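Tetracycline-induced HEK293 T-REx cells force-coupled to calcium signalling expressed D2; compounds were pin-added after a 10 s baseline, read kinetically 180 s, then an EC20 dopamine challenge followed with a further 180 s calcium read.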
D2 PAM-2 – human D2 receptor positive allosteric modulation; P14416; DiscoveRx D2 beta-arrestin cells, luminescence, 90 min; 100% = 57 uM dopamine signal; potentiation, % (test concentration not listed); hit rate 0.23% among 360,000; AID 624464; in the data active = potentiation above about 50%; inconclusive = mostly about 30% to 49%
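D2 cells co-treated with compound plus 50 nM dopamine (EC20) for 90 min at 37 deg C to detect potentiation. Beta-arrestin recruitment was read as enzyme-fragment luminescence after 1 h at ambient temperature. Full response was set by 57 uM dopamine.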
* = called active by the depositor; ? = inconclusive; · = not tested or not shown; ! = a repeat was not active.

SMILES	D2 ag-1	D2 antagonist	D2 ag-2	D2 PAM-1	D2 PAM-2
COC(=O)c1ccc(NC(=O)CN2CCN(CCO)CC2)cc1	-0.4	33.2*	-0.1	-10.9	-1.3
Cc1ccc2c(c1)c1c(c(=O)n(Cc3ccccc3)c(=O)n1Cc1ccccc1F)n2C	·	·	·	-1.1	·
Oc1ccccc1N1CCN(Cc2ncc(-c3ccccc3)o2)CC1	0.6	56.9*	-2.7	-34.7	-15.3
CCc1ccc(N2CCN(CCNC(=O)Nc3ccccc3)CC2)cc1	·	73.5*	7.6	·	10.2
CCOc1ccc(N2CC(c3nc4ccccc4n3Cc3cccc(Cl)c3)CC2=O)cc1 (centres undefined)	1.8	·	·	-0.6	·
O=S(=O)(Nn1cnnc1)c1ccccc1Cl	0.7	30.4*	-1.0	9.1	8.3
CCC(C(=O)NCCc1ccc(OC)c(OC)c1)n1nc(C)n2c(cc3occc32)c1=O (centres undefined)	0.3	33.1*	-1.6	-5.5	1.2
CCOC(=O)C1=CN(Cc2ccc(OC)cc2)C=C(C(=O)OCC)C1c1cccs1	0.6	42.1*	2.5	-1.3	0.8
Cc1ccc(NS(=O)(=O)c2ccc3[nH]c4c(c3c2)CCCCCC4)cc1	0.8	·	·	5.6	·
Cc1ccc(N=Nc2c(=O)[nH]n3c(=O)cc(C)[nH]c23)cc1	0.7	14.1	-7.5	37.7*	-19.6
CCOc1ccccc1N1CCN(CC(=O)NC(C)c2ccccc2)CC1 (centres undefined)	0.3	100.3*	2.7	-20.2	-23.2
COc1ccccc1CNc1nc(NCc2ccccc2SC)c2sccc2n1	·	·	-5.8	·	-15.0
Cc1cc(-c2onc3ccc(Cl)cc23)ccc1O	-2.2	1.1	?	0.5	96.6*
CN(CCCNC(=O)c1ccc(/C=N/O)nc1)CCCN(C)Cc1ccccc1	0.5	5.7	0.8	-8.8	8.1
CCOC(=O)N1CCN(C(=O)c2cc(C)no2)CC1	0.3	20.6	-3.1	30.1*	-2.3
CCCOC1(C(F)(F)F)NC(=O)N(c2ccc(Cl)cc2)C1=O (centres undefined)	1.3	·	·	-6.2	·
c1ccc(Cc2nnc3sc(-c4cccs4)nn23)cc1	-1.0	73.1*	-2.4	-10.1	0.9
CCN(CC)c1ccc(NC(=O)c2cc(C)nc3c2c(C)nn3-c2ccc(C)cc2)c(C)c1	0.8	·	·	-8.2	·
CCOc1ncccc1C(=O)Nc1nnc(C2CC2)s1	2.3	-26.8	0.3	37.0*	-22.7
O=C(CSc1nnc(NC(=O)c2ccccc2F)s1)Nc1ccccc1F	0.3	36.0*	0.3	-8.7	5.2
O=C(Cc1cc(=O)[nH][nH]1)N/N=C/c1ccccc1Cl	-0.3	-13.3	-1.1	9.1	2.5
Cc1ccc(C)c(Cn2c(CO)nc3ccccc32)c1	-0.5	-18.8	-2.6	15.4	-7.7
CC(NC(=O)c1ccco1)C(=O)N1CCN(c2ccccc2)CC1 (centres undefined)	0.8	-3.6	0.7	-10.8	8.7
CC(C)c1cccc(C(C)C)c1NC(=O)c1ccc(-c2cc(Cl)ccc2Cl)o1	·	·	1.1	·	-4.4
COc1ccccc1NC(=O)N1CCCC1C(=O)Nc1nnc(C(C)C)s1 (centres undefined)	-1.0	15.2	-3.9	7.2	0.6
SMILES	D2 ag-1	D2 antagonist	D2 ag-2	D2 PAM-1	D2 PAM-2
Cc1cccc(-n2ncc(C(=O)NCc3ccco3)c2C2CCN(C(=O)OC(C)(C)C)CC2)c1	-1.7	·	·	3.8	·
Clc1ccc2oc(-c3ccccn3)nc2c1	1.1	-12.2	-0.2	4.2	3.8
O=C(CNC(=O)C1CC(=O)N(c2cccc3ccccc23)C1)Nc1ccccc1Br (centres undefined)	1.5	-37.1	-2.7	17.4	1.3
Fc1ccc([C@@H]2CCNC[C@H]2COc2ccc3c(c2)OCO3)cc1	14.6	40.7*	2.9	-9.4	-6.1
COc1ccc(-c2cc3nc(C4CCN(C(=O)OC(C)(C)C)CC4)c(C(=O)Nc4cc(Cl)cc(Cl)c4)cn3n2)cc1	·	·	·	0.8	·
COc1cc(C(=O)Nc2cc(S(C)(=O)=O)ccc2Cl)ccc1OCC(=O)N1CCOCC1	0.0	35.6*	-4.9	-5.5	-3.8
Cc1[nH][nH]c(=O)c1C=NCc1cccnc1	0.6	1.6	-1.7	3.8	3.8
COc1ccc(Nc2ccc3c(c2)=NC2(CCCCC2)[N+]=3[O-])cc1	-0.1	3.8	-2.7	-7.3	-14.0
CCN(Cc1ccccc1)C(=O)Cn1c(=O)n(-c2ccccc2)c(=O)c2c1c1cc(C)ccc1n2C	-1.1	·	·	-1.2	·
COc1ccc(S(=O)(=O)Nc2ccc(N3CCOCC3)cc2)cc1[N+](=O)[O-]	-0.6	2.4	2.1	0.7	3.7
COc1cc(C=O)ccc1OCCSc1ccc(C)cc1	-0.7	-4.3	1.1	-1.4	-2.4
O=c1c2ccccc2sn1-c1ccc(Cl)cc1Cl	·	·	-6.5	·	·
COC(=O)c1c(CSc2cccc(C)c2)noc1C(=O)NCc1ccco1	-2.4	-0.3	-0.8	-9.6	-23.2
COc1ccc(C2=CC(=O)CC(C)(C)C2)cc1OC	-1.7	1.0	-2.0	4.6	-8.5
COc1ccccc1NS(=O)(=O)c1ccc(C(=O)NCC(c2ccco2)N(C)C)cc1 (centres undefined)	0.5	-12.2	-0.7	-11.9	-3.1
O=C(NCc1ccccc1CN1CCCC1)c1ccc(Cl)c(S(=O)(=O)N2CCCC2)c1	-0.2	32.9*	-1.9	-26.1	-32.1
CCCCN(CC)CCNC(=O)c1cc2c(=O)n(CC)c3ccccc3c2s1	-3.1	35.7*	-1.9	8.3	-18.5
CN(C)CCCNc1oc(-c2ccccc2Cl)nc1S(=O)(=O)c1ccccc1	0.9	86.0*	-2.1	-30.8	-2.0
O=C(COC(=O)c1ccc2[nH]c3c(c2c1)CCCC3)Nc1ccccc1Cl	-0.7	0.0	-2.2	6.9	-5.5
O=C(CCCN=C1NS(=O)(=O)c2ccccc21)Nc1ccc(Cl)cc1	0.1	5.6	-2.3	-16.1	-13.8
CCn1ccc2cc(S(=O)(=O)N3CCCN(C(=O)Nc4ccc(C)c(F)c4)CC3)ccc21	-1.0	·	·	-15.7	·
CCc1ccc(NC(=O)C/C(C)=N/NC(=O)COc2ccccc2C)cc1	0.0	39.6*	-4.7	-8.1	-9.0
CN(Cc1ccccc1)c1nc2c(S(=O)(=O)c3cccc(Cl)c3)nnn2c2ccsc12	0.2	·	·	4.7	·
COc1ccccc1CNC(=O)c1cccc2c1C(=O)N(Cc1cccnc1)C2	-1.1	-12.3	-5.9	30.6*	-1.1
CCOc1ccc(N2C(=O)S/C(=C\c3ccc(O)c(OC)c3)C2=O)cc1	3.0	-16.2	-6.2	15.5	-13.6
O=C(CC1COc2ccccc2O1)NCc1ccccc1 (centres undefined)	-0.5	3.5	-2.2	-6.4	-1.9
CCNC(=O)C1CCCN(C(=O)Cc2ccc3ccccc3c2)CC1 (centres undefined)	·	·	-2.3	·	-7.6
COCCCC/C(=N\OCCN)c1ccc(C(F)(F)F)cc1	1.0	53.9*!	-0.4	1.9	-13.0
